# From the supplement of paper PMC10338343
# ± gives the standard deviation.
# Columns and labels:
# [1] = tested on: MILI (PIWIL2) piRISC loaded with L1MC piRNA (26 nt); experiment: pre-steady-state target cleavage rate (min^-1); guide: L1MC piRNA 5'p-UAACUAAAUACUAUGCAAGCUGUAGG; higher = faster piRNA-guided slicing of the target;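 also: 1 nM active piRISC with 0.1 nM target library at 33 °C single turnover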
# Summary of the method: (§1)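 For Cleave-'n-Seq, a transcribed, DNA-blocked target RNA library […] met 1 nM active affinity-purified piRISC with one synthetic guide at 33 °C for 0–8 or 0–960 min in HEPES–potassium acetate buffer, with or without 500 nM GTSF1 partner protein. Uncleaved targets were sequenced and normalised to depth and weakly complementary targets, with three trials pooled and k3 capped at 0.0001 min^-1. A burst-and-steady-state fit supplied the pre-steady-state cleavage rate.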
# [2] = tested on: EfPiwi piRISC loaded with L1MC piRNA (26 nt); experiment: pre-steady-state target cleavage rate (min^-1); auxiliary factor: 500 nM Ephydatia muelleri Gtsf1; guide: L1MC piRNA 5'p-UAACUAAAUACUAUGCAAGCUGUAGG; MIWI and MILI are mouse PIWI proteins and EfPiwi is from a freshwater sponge; tags in brackets are library labels; higher = faster piRNA-guided slicing of the target
# Summary of the method: as §1
# [3] = auxiliary factor: 500 nM mouse GTSF1
# [4] = auxiliary factor: none (no GTSF1)
Sequence,"pre-steady-state target cleavage rate [1, 3]","pre-steady-state target cleavage rate [1, 4]",pre-steady-state target cleavage rate [2]
UCCUGGAACUGCUUGCAUUGUAUUUAGUUA,0.177 ± 0.015,0.00842 ± 0.0019,0.00574 ± 0.0019
UCCUCCUACAGCUUGUCAUAGUAUUUAGUUA,0.258 ± 0.015,0.00407 ± 0.0019,0.0546 ± 0.016
UCCUGGAUCAGCUUGCAUUGUAAUUAGUUA,0.097 ± 0.011,0.00466 ± 0.0022,0.00179 ± 0.0017
UCCUGGUACAGCAUGCAUAGUAUUUAGAUA,0.137 ± 0.025,0.00437 ± 0.0029,0.00412 ± 0.0025
UCCUGGAUGAGCUUGCAUAGUACUUAGUUA,0.127 ± 0.018,0.00646 ± 0.0022,0.0106 ± 0.0037
UCCUGGUACAGCAUGCAUACUAUUUAGUUA,0.139 ± 0.031,0.00694 ± 0.003,0.00483 ± 0.0019
UCCUGGAUGAGCUUGCUUAGUAUUUAGUAA,0.155 ± 0.022,0.00595 ± 0.0027,0.00265 ± 0.0025
UCCUGGUACAGCUUGCAUAGUAUAAAGUUA,0.193 ± 0.046,0.00524 ± 0.0029,0.00482 ± 0.0022
UCCUGGAACAGCUUGCAUAGUAGUUUAGUUA,0.175 ± 0.013,0.00337 ± 0.0031,0.0047 ± 0.0024
UCCUCCUACAGCUUGCAUAGUAUCUAGUUA,0.176 ± 0.02,0.00564 ± 0.0022,0.00718 ± 0.0032
UCCUGCUACUGCUUGCAUAGUAUUUAGUUA,0.234 ± 0.025,0.00705 ± 0.0018,0.00883 ± 0.003
UCCUGGUAGAGCUUGCAUAGUUUUUAGUUA,0.0231 ± 0.005,0.00498 ± 0.0023,0.0049 ± 0.0026
UCCUCCUACAGCUUGCUUACUAUUUAGUUA,0.089 ± 0.011,0.00298 ± 0.0026,0.0407 ± 0.015
UCCUGGAUGUGCUUGCAUAGUCUUUAGUUA,0.0458 ± 0.011,0.00463 ± 0.0025,0.00922 ± 0.0036
UCCUGGAACUCGUUGCAUAGUAUUUAGUUA,0.154 ± 0.018,0.00417 ± 0.0024,0.00531 ± 0.0017
UCCUGCUUCAGCUUGCAUAGUAUUUUGUUA,0.144 ± 0.025,0.00322 ± 0.0024,0.00635 ± 0.0022
UCCUGCUAGAGCUUGCAUAGUAUUUUGUUA,0.172 ± 0.025,0.00521 ± 0.0022,0.00421 ± 0.0016
